Values joined by “and” are separate entries in the source; they are usually repeats but may differ in a detail not shown here. Equal entries are not always repeated. Among all 5,500 compounds or so, about 2,000 (36%) were called active. Roughly 18% stayed inconclusive and do not appear here. Cut-off read from the data, not from the text of the source: active = normalized growth mostly below about 0.91 (no sharp cut-off); inconclusive = no clear call, values can overlap the other calls; inactive = mostly above about 0.92. The list shows a part of the results.
Test: chemical genetic growth profiling, strain panel (AID 1159580);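 note: tested at 20 µM; growth read once vehicle control cultures reached saturation at 30 °C; 1 = growth at the plate median or of vehicle wells; lower values mean less growth of the strain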
Conditions: S. cerevisiae deletion strains, growth OD

Measured: normalized growth

CC(=O)/C=C\[C@@H]1[C@@]2(C)CCCC(C)(C)C2CC[C@@]1(C)O (some centres not stated)
inactive: locus YAL013W, strain DEP1, active compounds read low 0.964 | locus YAL021C, strain ccr4, active compounds read low 0.989 | locus YAL026C, strain drs2, active compounds read low 0.971 | locus YAL030W, strain snc1, active compounds read low 0.974 | locus YBL061C, strain skt5, active compounds read low 0.983 | locus YBR009C, strain hhf1, active compounds read low 0.971 | locus YBR021W, strain FUR4, active compounds read low 0.99 | locus YBR023C, strain chs3, active compounds read low 0.977 | locus YBR171W, strain sec66, active compounds read low 0.96 | locus YBR229C, strain ROT2, active compounds read low 0.946 | locus YBR231C, strain swc5, active compounds read low 0.988 | locus YBR279W, strain paf1, active compounds read low 0.966 | locus YCL011C, strain gbp2, active compounds read low 0.966 | locus YCL016C, strain dcc1, active compounds read low 0.988 | locus YCL029C, strain bik1, active compounds read low 0.985 | locus YCL061C, strain MRC1, active compounds read low 0.988 | locus YCL069W, strain vba3, active compounds read low 0.949 | locus YCR088W, strain abp1, active compounds read low 0.986 | locus YDL005C, strain med2, active compounds read low 0.971 | locus YDL035C, strain GPR1, active compounds read low 0.963 | locus YDL040C, strain nat1, active compounds read low 0.983 | locus YDL074C, strain BRE1, active compounds read low 0.901 | locus YDL101C, strain DUN1, active compounds read low 0.952 | locus YDL134C, strain PPH21, active compounds read low 0.964 | locus YDL185W, strain tfp1, active compounds read low 0.966 | locus YDL192W, strain arf1, active compounds read low 0.98 | locus YDR001C, strain nth1, active compounds read low 0.967 | locus YDR069C, strain doa4, active compounds read low 0.973 | locus YDR101C, strain arx1, active compounds read low 0.995 | locus YDR137W, strain rgp1, active compounds read low 0.902 | locus YDR150W, strain NUM1, active compounds read low 0.967 | locus YDR159W, strain sac3, active compounds read low 0.922 | locus YDR162C, strain NBP2, active compounds read low 0.843 | locus YDR195W, strain ref2 0.955 | locus YDR297W, strain sur2, active compounds read low 0.982 | locus YDR318W, strain mcm21, active compounds read low 1 | locus YDR334W, strain swr1, active compounds read low 0.946 | locus YDR335W, strain msn5, active compounds read low 0.981 | locus YDR388W, active compounds read low 0.987 | locus YDR392W, strain spt3, active compounds read low 0.842 | locus YDR502C, strain sam2, active compounds read low 0.951 | locus YEL003W, strain gim4, active compounds read low 0.976 | locus YEL037C, strain rad23, active compounds read low 0.969 | locus YEL061C, strain CIN8 (second series), active compounds read low 0.961 | locus YEL061C, strain CIN8, active compounds read low 0.968 | locus YER015W, strain faa2, active compounds read low 0.966 | locus YER016W, strain bim1, active compounds read low 0.982 | locus YER110C, active compounds read low 0.985 | locus YER111C, strain swi4, active compounds read low 0.978 | locus YER155C, strain BEM2 (second series), active compounds read low 0.982 | locus YER155C, strain BEM2, active compounds read low 0.972 | locus YER167W, strain BCK2, active compounds read low 0.989 | locus YFR010W, strain ubp6, active compounds read low 0.967 | locus YGL078C, strain dbp3, active compounds read low 0.968 | locus YGL086W, strain mad1, active compounds read low 0.996 | locus YGL167C, strain pmr1, active compounds read low 0.971 | locus YGL173C, strain kem1, active compounds read low 0.975 | locus YGL227W, strain vid30, active compounds read low 0.982 | locus YGL240W, strain doc1, active compounds read low 0.976 | locus YGL248W, strain PDE1, active compounds read low 0.969 | locus YGL253W, strain hxk2, active compounds read low 0.975 | locus YGR078C, strain PAC10, active compounds read low 0.963 | locus YGR135W, strain pre9, active compounds read low 0.922 | locus YGR229C, strain SMI1, active compounds read low 0.933 | locus YGR252W, strain gcn5, active compounds read low 1.05 | locus YHR013C, strain ard1, active compounds read low 0.964 | locus YHR027C, strain rpn1, active compounds read low 0.967 | locus YHR030C, strain SLT2, active compounds read low 0.993 and 0.958 | locus YHR079C, strain IRE1 (second series), active compounds read low 0.987 | locus YHR079C, strain IRE1, active compounds read low 0.989 | locus YHR094C, strain hxt1, active compounds read low 0.99 | locus YHR129C, strain ARP1, active compounds read low 0.975 | locus YHR142W, strain chs7, active compounds read low 0.979 | locus YHR200W, strain rpn10, active compounds read low 0.988 | locus YIL066C, strain RNR3, active compounds read low 0.953 | locus YIL073C, strain SPO22, active compounds read low 1.02 | locus YIL125W, strain kgd1, active compounds read low 0.991 | locus YIR030C, strain dcg1, active compounds read low 0.978 | locus YJL092W, strain hpr5, active compounds read low 0.98 | locus YJL095W, strain BCK1 (second series), active compounds read low 0.963 | locus YJL095W, strain BCK1, active compounds read low 0.916 and 0.981 | locus YJL115W, strain asf1, active compounds read low 0.96 | locus YJL129C, strain trk1, active compounds read low 0.957 | locus YJL134W, strain LCB3, active compounds read low 0.969 | locus YJL154C, strain vps35, active compounds read low 0.973 | locus YJL164C, strain tpk1, active compounds read low 0.997 | locus YJL166W, strain qcr8, active compounds read low 0.982 | locus YJL168C, strain set2, active compounds read low 0.976 | locus YJL187C, strain SWE1 (second series), active compounds read low 0.945 | locus YJL187C, strain SWE1, active compounds read low 0.969 | locus YJR043C, strain POL32, active compounds read low 1.03 | locus YJR066W, strain TOR1, active compounds read low 0.951

From PubChem BioAssay AID1159580 (chemical genetic matrix, 2015)
